Data published in ChEMBL document CHEMBL3988442, “University of Dundee, Small-Polar-MMV Screening Library” (2021).

Tests used:
[1] = biological target: T1, Aspartate--tRNA(Asp/Asn) ligase (Mycobacterium tuberculosis (strain ATCC 25618 / H37Rv)) (UniProt P9WFW3); test: Assay for Asp RNA synthetase-1 from Mycobacterium tuberculosis; assay type: functional; design: scale not given: direction of the effect not stated beside the values; conditions: 30 µM; note: in the data most compounds retested in dose-response had high values
T1 sequence (whole entry): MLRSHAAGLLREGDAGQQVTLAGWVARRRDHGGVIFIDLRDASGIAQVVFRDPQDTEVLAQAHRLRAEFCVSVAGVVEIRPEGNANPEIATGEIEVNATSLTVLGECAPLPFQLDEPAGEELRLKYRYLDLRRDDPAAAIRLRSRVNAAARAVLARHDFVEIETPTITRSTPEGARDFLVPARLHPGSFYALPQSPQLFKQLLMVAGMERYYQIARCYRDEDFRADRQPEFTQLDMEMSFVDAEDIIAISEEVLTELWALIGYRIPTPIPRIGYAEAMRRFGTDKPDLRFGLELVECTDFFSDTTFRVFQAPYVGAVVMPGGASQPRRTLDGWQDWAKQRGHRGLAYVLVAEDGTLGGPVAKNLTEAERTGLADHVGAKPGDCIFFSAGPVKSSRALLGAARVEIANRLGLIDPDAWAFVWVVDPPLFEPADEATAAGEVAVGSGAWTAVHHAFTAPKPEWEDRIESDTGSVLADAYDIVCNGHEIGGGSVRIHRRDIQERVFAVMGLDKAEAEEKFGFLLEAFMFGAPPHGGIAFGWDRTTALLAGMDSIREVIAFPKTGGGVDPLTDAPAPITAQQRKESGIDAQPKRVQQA

[2] = biological target: Shiga toxin 2 (Escherichia coli O157:H7) (UniProt P09385+P09386); test: E. coli 0.157:H7 Shiga Toxin SOP - stx2 screening assay; assay type: functional; design: scale not given: direction of the effect not stated beside the values; conditions: 30 µM

Structure (SMILES) | Percent Effect [1] [%] | Percent Effect [2] [%]
Cc1nn(C)c(C)c1C1CCCN1CC(=O)NC(C1CC1)C1CC1 (centres undefined) | -3.8 | -0.393
Cc1cc(O)nc(C2CCCN(Cc3ccncc3)C2)n1 (centres undefined) | 1.35 | 11.8
Cc1nn(C)c2cnn(CC(=O)NCCc3ccccc3)c12 | -1.83 | -33.3
COCCN1C(=O)CCC12CCN(C(=O)CC1CC1)CC2 | 2.75 | 0.89
CCC1CN(CC(=O)Nc2sccc2C#N)CCO1 (centres undefined) | -2.46 | 32.6
O=C(NCN1CCc2ccccc2C1)c1cnccn1 | 8.37 | -18.9
CN(CCCC#N)C1CCCN(Cc2noc(C3CC3)n2)C1 (centres undefined) | -2.54 | 7.14
CCc1cc(C(F)(F)F)c2c(C)nn(CC(=O)O)c2n1 | -5.37 | 14.6
Cn1cccc1C(=O)N1CCc2ncnc(C3CC3)c2CC1 | 0.574 | -1.81
CC(=O)N(C)c1nc(CN2CCOC(Cn3cccn3)C2)cs1 (centres undefined) | 3.18 | -10.3
Cc1cnn(C2CCCN(C(=O)c3cccc(Cn4ccnc4)c3)C2)c1 (centres undefined) | 0.538 | -30.9
CC(=O)N1CCC(C(=O)NCCN2CCCCC2)CC1 | -0.501 | -3.32
c1cnnc(N2CCCC(NCc3cn4ccccc4n3)C2)c1 (centres undefined) | 2.13 | -114
O=C(NCc1ccccn1)[C@H]1COC[C@H]2CN(Cc3ccoc3)C[C@H]21 | -0.779 | -0.902
Cc1cnn(CCC(=O)N2CCCC(c3cc(C(N)=O)[nH]n3)C2)c1 (centres undefined) | -2.86 | -13.8
CCOc1ccnc(N2CCN(C(=O)c3cc(Cl)c[nH]3)CC2)n1 | -2.48 | 18.5
CCC1(CC)Cc2ccccc2-c2nc(CN(C)C)nc(O)c21 | 8.36 | -1.34
Cc1cc(-c2nn(C)c(Cl)c2CN2CCOCC2CC(=O)O)no1 (centres undefined) | -2.48 | 19.9
Cc1cc(C)n(C2CN(CC(=O)N3CCOCC3)C2)n1 | -0.655 | 9.68
CS(=O)(=O)c1ccc(CNC2CCCN(c3cccnn3)C2)cc1 (centres undefined) | -4.64 | 4.3
O=C(NC1CC(=O)N(Cc2cccc(F)c2)C1)c1ccncc1 (centres undefined) | 0.413 | -9.17
Cc1ccc(CCC(=O)N(C)CCN2CCOCC2)c(C)c1 | -4.01 | -8.65
O=C(COCC1CC1)N1CCCC(n2cncn2)C1 (centres undefined) | -4.03 | 18.2
O=C(NCCCN1CCCC1=O)Nc1ccc(Br)cc1Cl | -2.15 | -11

Structure (SMILES) | Percent Effect [1] [%] | Percent Effect [2] [%]
CN1CCCC[C@@H]2[C@H]1[C@@H](c1ccccc1)CCN2C(=O)c1cnccn1 | 0.342 | -18.3
CCNC(=O)c1ccoc1CN1c2ccccc2CC1C (centres undefined) | 2.94 | -19.2
Cc1ccc(N2CCCN(C(=O)c3cc(Cl)c[nH]3)CC2)nn1 | -1.03 | -26.5
Cc1cc(C(=O)N2CC[C@@H]3CN(S(C)(=O)=O)CCO[C@@H]3C2)c(C)o1 | 2.19 | 1.92
O=C(c1ccccn1)N1Cc2nccn2CC(COc2cccnc2)C1 (centres undefined) | 3.15 | -14.8
c1cnc(-c2cnc(N3CCSCC3)nc2C2CC2)cn1 | 1.07 | 4.88
Cc1noc(C2CCC3(CCN(C(=O)C4=CCCCC4)CC3)O2)n1 (centres undefined) | -2.98 | 7.42
CC(=O)NC1CCCN(C(=O)c2ccc(Br)cc2O)C1 (centres undefined) | 2.34 | 19.3
CCc1c(C)sc(NC(=O)CN2CCN(CC)CC2)c1C(=O)OC | -1.36 | -31.3
Cc1cnn(CCNCc2csc(-c3ccc4c(c3)OCO4)n2)c1 | 1.41 | 23.7
Cc1nnc(NC(=O)NCc2cc(F)cc(F)c2)s1 | 4.55 | 29.7
CCCS(=O)(=O)NCC1CCOc2ccccc2C1 (centres undefined) | 0.416 | -40
c1ccc(-c2noc(CN3CCOC(Cn4cccn4)C3)n2)nc1 (centres undefined) | -2.01 | 11.3
CN(C)c1cc(CNC(=O)Nc2ccc(S(C)(=O)=O)nc2)ccn1 | -1.23 | -117
CCN1CC2(CC1=O)CN(Cc1cccs1)CCN(C(=O)C(C)C)C2 (centres undefined) | -0.746 | 0.818
O=C(Cc1ccccc1F)N1CCN(C(=O)c2ccoc2)CC1 | 5.87 | -6.64
c1ccc(OCc2nnc3n2CCN(CC2CCOCC2)C3)nc1 | 10.1 | 7.95
Cc1nc(CN2CCOC(CN(C)c3cccnn3)C2)cs1 (centres undefined) | -1.09 | 7.32
Cc1nc(CN2CCc3ncnc(C)c3CC2)cs1 | -3.93 | -9.46
COc1cccc(COCC(=O)N2CCCC(N3CCCC3)CC2)c1 (centres undefined) | -5.12 | 12.6
Fc1ccc(CN2CC[C@H]3O[C@@H](COCC4CCOCC4)CC[C@H]32)cc1 | 0.838 | -14.5
O=C(NCC1CC1)C1CSCN1S(=O)(=O)c1cccc(F)c1 (centres undefined) | 2.56 | -5.9
CC(=O)N1CCN(Cn2nc(-c3ccc(F)cc3)oc2=O)CC1 | 0.698 | -18.6
